# In the supplement of paper PMC9942566:
# ± gives the standard deviation of the averaged measurements.
# System: Serratia marcescens K904 PosmB-luxCDABE reporter (pMQ747)
# Assay: PosmB-lux reporter fold induction (RLU/OD600 relative to no-compound control), highest over Biolog concentrations; higher = stronger reporter activation
# Conditions: ΔrcsB mutant CMS5177; 4 h
# Protocol: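 Serratia marcescens K904 (wild type) or its isogenic ΔrcsB mutant, carrying the Rcs-dependent PosmB-luxCDABE reporter plasmid pMQ747, was grown in LB at OD600 0.1 in Biolog Phenotype MicroArray plates PM11-20 for 4 h at 30-32°C. Each compound is present at 3-4 proprietary concentrations (not stated); per the Fig. S1 legend the value given is the highest fold over those wells. Three independent trials.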
row,SMILES,PosmB-lux reporter fold induction
1,"CN[C@@H]1[C@@H](O[C@H]2O[C@H](CO)[C@@H](N)[C@H](O)[C@H]2O)OC2C[C@@H](N)[C@@H](O[C@H]3[C@H](O)[C@@H](O)[C@H](N)C[C@@H]3N)OC2[C@@H]1O (stereo not given in full) [apramycin] (Biolog plate: PM20, well positions: A5-8)",1.48 ± 0.21
2,"CO[C@H]1C[C@H](O[C@H]2[C@H](C)[C@@H](O[C@@H]3O[C@H](C)C[C@H](N(C)C)[C@H]3O)[C@@H](C)C[C@@]3(CO3)C(=O)[C@H](C)[C@@H](O)[C@@H](C)[C@@H](C)OC(=O)[C@@H]2C)O[C@@H](C)[C@@H]1O [Oleandomycin] (Biolog plate: PM15, well positions: F5-8)",2.18 ± 0.57
3,"O=c1[nH]c(=O)n([C@H]2C[C@H](O)[C@@H](CO)O2)cc1C(F)(F)F [trifluorothymidine] (Biolog plate: PM18, well positions: B1-4)",1.09 ± 0.28
4,"CCn1cc(C(=O)O)c(=O)c2cc(F)c(N3CCNCC3)cc21 [norfloxacin] (Biolog plate: PM16, well positions: B1-4)",1.91 ± 0.65
5,"O=C1OC(CN2CCOCC2)CN1/N=C/c1ccc([N+](=O)[O-])o1 (stereo not given) [Furaltadone] (Biolog plate: PM14, well positions: A5-8)",1.51 ± 0.47
6,"CC1(C)S[C@@H]2[C@H](NC(=O)C(C(=O)O)c3ccccc3)C(=O)N2[C@H]1C(=O)O (stereo not given in full) [Carbenicillin] (Biolog plate: PM12, well positions: A9-12)",1.03 ± 0.29
7,"CN(C)[C@@H]1C(O)=C(C(=O)NCN2CCCC2)C(=O)[C@@]2(O)C(O)=C3C(=O)c4c(O)cccc4[C@@](C)(O)[C@H]3C[C@@H]12 [Rolitetracycline] (Biolog plate: PM13, well positions: D9-12)",1.73 ± 0.11
8,"C1COCCOCCOCCOCCOCCO1 [18-crown-6 ether] (Biolog plate: PM20, well positions: D9-12)",1.53 ± 0.55
9,"CCCCCCCC[N+](C)(CCCCCCCC)CCCCCCCC [methyltrioctyl-ammonium chloride] (Biolog plate: PM19, well positions: B1-4)",2.23 ± 1.5
10,"CN[C@@H]1[C@H](O)[C@H](NC)[C@H]2O[C@@]3(O)C(=O)C[C@@H](C)O[C@H]3O[C@@H]2[C@H]1O [Spectinomycin] (Biolog plate: PM12, well positions: G1-4)",1.6 ± 0.68
11,"CCC[C@@H]1C[C@@H](C(=O)N[C@@H]([C@H]2O[C@H](SC)[C@H](O)[C@@H](O)[C@H]2O)[C@@H](C)O)N(C)C1 [Lincomycin] (Biolog plate: PM11, well positions: A9-12)",2.28 ± 0.49
12,"NC[C@@H]1O[C@H](O[C@H]2[C@@H](O)[C@H](O[C@@H]3[C@@H](O)[C@H](N)C[C@H](N)[C@H]3O[C@H]3O[C@H](CN)[C@@H](O)[C@H](O)[C@H]3N)O[C@@H]2CO)[C@H](N)[C@@H](O)[C@@H]1O [Neomycin] (Biolog plate: PM11, well positions: F9-12)",1.31 ± 0.23
13,"COc1cc(NS(=O)(=O)c2ccc(N)cc2)ncn1 [sulfamono-methoxine] (Biolog plate: PM17, well positions: C9-12)",1.4 ± 0.25
14,"CN(C)CCC=C1c2ccccc2CCc2ccccc21 [amitriptyline] (Biolog plate: PM20, well positions: A2-4)",1.16 ± 0.17
15,"Oc1c(Cl)cc(Cl)c2cccnc12 [5,7-Dichloro-8-hydroxyquinoline] (Biolog plate: PM15, well positions: C1-4)",1.43 ± 0.18
16,"C[n+]1c2cc(N)ccc2cc2ccc(N)cc21.Nc1ccc2cc3ccc(N)cc3nc2c1 [Acriflavine] (Biolog plate: PM14, well positions: A2-4)",2.05 ± 0.23
17,"CC(=O)O[C@H]1C[C@@]2(C)[C@@H](C[C@@H](O)[C@H]3[C@@]4(C)CC[C@@H](O)[C@@H](C)[C@@H]4CC[C@@]32C)/C1=C(\CCC=C(C)C)C(=O)O [Fusidic acid] (Biolog plate: PM15, well positions: C5-8)",1.43 ± 0.16
18,"O=C1CN(/N=C/c2ccc([N+](=O)[O-])o2)C(=O)N1 [Nitrofurantoin] (Biolog plate: PM14, well positions: E5-8)",1.19 ± 0.084
19,"CCCCC(CC)CNC(=N)NC(=N)NCCCCCCNC(=N)NC(=N)NCC(CC)CCCC (stereo not given) [Alexidine] (Biolog plate: PM15, well positions: E1-4)",1.92 ± 0.13
20,"Oc1c(I)cc(Cl)c2cccnc12 [5-chloro-7-iodo-8-hydroxy-quinoline] (Biolog plate: PM16, well positions: A9-12)",1.51 ± 0.53

row,SMILES,PosmB-lux reporter fold induction
1,"CC1(C)S[C@@H]2[C@H](NC(=O)COc3ccccc3)C(=O)N2[C@H]1C(=O)O.CN(C)[C@@H]1C(O)=C(C(=O)NCN2CCN(CCO)CC2)C(=O)[C@@]2(O)C(O)=C3C(=O)c4c(O)cccc4[C@@](C)(O)[C@H]3C[C@@H]12 [Penimepicycline] (Biolog plate: PM12, well positions: B5-8)",1.27 ± 0.3
2,"CN[C@@H]1[C@H](O[C@H]2[C@H](O[C@H]3[C@H](O)[C@@H](O)[C@H](N=C(N)N)[C@@H](O)[C@@H]3N=C(N)N)O[C@@H](C)[C@]2(O)C=O)O[C@@H](CO)[C@H](O)[C@H]1O [streptomycin] (Biolog plate: PM16, well positions: E1-4)",1.98 ± 0.69
3,"CN(C)[C@@H]1C(O)=C(C(N)=O)C(=O)[C@@]2(O)C(O)=C3C(=O)c4c(O)ccc(Cl)c4[C@@](C)(O)[C@H]3C[C@@H]12 [Chlortetracycline] (Biolog plate: PM11, well positions: A5-8)",1.3 ± 0.26
4,"O=C(O)c1cc(O)c(O)c(O)c1 [gallic acid] (Biolog plate: PM19, well positions: A5-8)",1.33 ± 0.48
5,"NO [hydroxylamine] (Biolog plate: PM19, well positions: G9-12)",1.39 ± 0.47
6,"C[C@H]1O[C@@H](n2cc(F)c(=O)[nH]c2=O)[C@H](O)[C@@H]1O [5-fluoro-5'-deoxyuridine] (Biolog plate: PM18, well positions: H1-4)",1.75 ± 0.72
7,"O.O=S(=O)([O-])[O-].O=S(=O)([O-])[O-].O=S(=O)([O-])[O-].[Al+3].[Al+3] [aluminum sulfate] (Biolog plate: PM16, well positions: F9-12)",1.54 ± 0.56
8,"CSCCC(N)C(=O)NO (racemic) [DL-methionine hydroxamate] (Biolog plate: PM17, well positions: F5-8)",5.25 ± 1.3
9,"CC1(C)S[C@@H]2[C@H](NC(=O)[C@H](N)c3ccccc3)C(=O)N2[C@H]1C(=O)O [Ampicillin] (Biolog plate: PM13, well positions: A2-4)",1.06 ± 0.25
10,"CC1COc2c(N3CCN(C)CC3)c(F)cc3c(=O)c(C(=O)O)cn1c23 (stereo not given) [Ofloxacin] (Biolog plate: PM11, well positions: H9-12)",1.96 ± 0.47
11,"CCCCCCCCCCCC[N+](C)(C)CCOc1ccccc1 [Domiphen bromide] (Biolog plate: PM15, well positions: D5-8)",2.39 ± 0.17
12,"CCn1nc(C(=O)O)c(=O)c2cc3c(cc21)OCO3 [cinoxacin] (Biolog plate: PM16, well positions: D9-12)",16.4 ± 3.4
13,"O=[N+]([O-])c1ccc(-[n+]2nc(-c3ccccc3)nn2-c2ccc(I)cc2)cc1 [iodonitro tetrazolium violet] (Biolog plate: PM19, well positions: D5-8)",0.242 ± 0.11
14,"O=c1c(O)c(-c2cc(O)c(O)c(O)c2)oc2cc(O)cc(O)c12 [myricetin] (Biolog plate: PM18, well positions: G9-12)",0.868 ± 0.31
15,"CCN(CC)CC(=O)Nc1c(C)cccc1C [lidocaine] (Biolog plate: PM18, well positions: D9-12)",0.721 ± 0.15
16,"CO[C@H]1C[C@H](O[C@H]2[C@H](C)[C@@H](O[C@@H]3O[C@H](C)C[C@H](N(C)C)[C@H]3OC(C)=O)[C@@H](C)C[C@@]3(CO3)C(=O)[C@H](C)[C@@H](OC(C)=O)[C@@H](C)[C@@H](C)OC(=O)[C@@H]2C)O[C@@H](C)[C@@H]1OC(C)=O [troleandomycin] (Biolog plate: PM20, well positions: H9-12)",2.33 ± 1.1
17,"[Na+].[O]=[V](=[O])[O-] [Sodium metavanadate] (Biolog plate: PM14, well positions: F9-12)",1.84 ± 1
18,"Nc1ncn([C@@H]2O[C@H](CO)[C@@H](O)[C@H]2O)c(=O)n1 [5-azacytidine] (Biolog plate: PM16, well positions: E5-8)",2.23 ± 0.64
19,"NC(=O)c1cc[n+](CC2=C(C(=O)[O-])N3C(=O)[C@@H](NC(=O)[C@@H](c4ccccc4)S(=O)(=O)O)[C@H]3SC2)cc1 [cefsulodin] (Biolog plate: PM17, well positions: H1-4)",1.35 ± 0.096
20,"CCN1CCN(C(=O)N[C@@H](C(=O)N[C@@H]2C(=O)N3C(C(=O)O)=C(CSc4nnnn4C)CS[C@H]23)c2ccc(O)cc2)C(=O)C1=O [cefoperazone] (Biolog plate: PM17, well positions: G9-12)",1.44 ± 0.22
